Compounds without any hit were thinned out: in the full panel of roughly 83,000, 20% have a hit.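 Testing used 96-well plates and a 48-hour single-concentration exposure. Example: -40 means 40% of the starting cells died.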 A number with no mark means an inactive call. Active and inactive are the calls of the source. The calls were made as follows: active = growth percent below 10; inactive = the rest.
tested on: HL-60(TB) leukemia; test: NCI-60 one-dose screen, 48 h (100 = growth as untreated, 0 = no growth, -100 = all killed); details: 10 µM unless noted

Compound | growth
CC(C)C(=O)Cc1cnccn1 | 134%
O=C(/C=C/C12c3ccccc3C(c3ccccc31)C1C(=O)NC(=O)C12)c1ccccc1 (configuration not stated) | 9.79% (active)
COc1ccc(-c2cc(C(=O)Nc3ccc(Br)cc3)nc3[nH]c(=O)sc23)cc1 | 25.5%
CC(=O)Nc1cc2c(cc1Cl)Cc1cc(Cl)ccc1-2 | 114%
CC(C)N=C(N)/N=C(\N)Nc1ccc2ccc3ccccc3c2c1 | -47.8% (active)
COC(=O)c1ccc2cc(OC)c(OC)cc2c1 | 94.8%
CCCCCC(=O)OCc1ccc(Cl)c(Cl)c1 | 97.2%
Cn1c(=O)c2nc(SCc3ccccc3)n(C)c2n(C)c1=O | 92.3%
CCn1cc(C(=O)N/N=C/c2ccc(Br)cc2)c(=O)c2cc(F)c(N3CCNC(C)C3)c(F)c21 (configuration not stated) | 48.7%
CCN(CC)CCCC(C)N=C(C1=C(C(=NC(C)CCCN(CC)CC)c2cccc(OC)c2)C(=O)NC1=O)c1cccc(OC)c1 (configuration not stated) | -49.3% (active)
Oc1ccc(Cl)cc1-c1cc(-c2ccc(F)cc2)n[nH]1 | 74.9%
COc1ccc(-c2nc3ncccn3c2-c2nnc(-c3ccsc3C)o2)cc1 | 92.5%
CNC(=O)c1cc(Oc2ccc3c(c2)sc2nc(-c4ccc(NC(C)=O)cc4)cn23)ccn1 | 44.2%
Cc1ccc(-c2c(-c3ccccc3)c(=O)oc3ccc(C)cc23)cc1 | 87%
CCCCN(CC)CC(CC)Nc1cc(OC)cc2cccnc12 (configuration not stated) | 126%
O=c1c2cccc3c(Nc4ccccn4)ccc(c32)c2nc3ccccc3n12 | 62.3%
C[C@@H]1CC[C@@H]2[C@@H]1[C@H](OC(=O)/C=C/c1ccccc1)[C@]1(C3CCCCC3)C[C@@H](NC(=O)CO)[C@@]2(C)O1 | 104%
Cn1c2c(c3ccccc31)CCN1C[C@@H]3CCCC[C@H]3C[C@@H]21 | 2.52% (active)
Cn1ccnc1C(=O)/C=C/c1ccc(C(=O)Nc2ccccc2O)cc1 | 0.702% (active)
CCN(CC)CCOc1ccc(Nc2ncc3cc(-c4ccc(O)cc4)c(=O)n(C)c3n2)cc1 | 40.2%
NNC(=O)NO | 94.4%
O=C(Nc1cccc(Cl)c1)Nc1cccc(Cl)c1 | 43.9%
CN1CCN(C(=O)c2ccc(NC(=O)c3cc4c(nn3)NCCN4Cc3cc(Cl)ccc3Cl)cc2)CC1 | 43%
CCn1c2ccc(O)cc2c2c(C)c3c[n+](C)ccc3c(C)c21 | 95.5%
O=C1COCCN1c1ccc(NCc2cn(C(=O)c3ccc(Cl)cc3)c3ccccc23)cc1 | 90.6%
Clc1ccc2nc(CI)c(CI)nc2c1 | 2.82% (active)
C=C1CC[C@@H]2[C@](C)(COC(C)=O)[C@H](OC(C)=O)CC[C@@]2(C)[C@@H]1C/C=C1/C(=O)OC[C@H]1OC(C)=O | 79.1%
